Activity calls are given as the source filed them.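 Rule for the calls: active = relative FRET score above 0.01, or acceptor fluorescence over 30% below the sample-well median; inactive = the rest.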
target: Protein Rev (Human immunodeficiency virus type 1 group M subtype B (isolate WMJ22)) (UniProt P05866); assay: HIV-1 Rev-RRE binding inhibitors, retest, confirmation, biochemical, FRET, acceptor and relative FRET calls (AID 837); conditions: Fl-Rev peptide / Cy5-RRE RNA FRET, 1536-well; at 8 µM;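 note: relative FRET combines rise in Cy5 acceptor with fall in fluorescein donor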
Sequence (P05866 whole entry, looked up): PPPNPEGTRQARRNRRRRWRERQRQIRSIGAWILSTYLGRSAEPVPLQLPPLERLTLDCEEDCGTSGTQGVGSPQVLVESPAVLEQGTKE

SMILES | outcome
CC1CCC(NCCc2ccc3c(c2)OCO3)CC1 (stereo not given) | inactive
CN1C2CCC1CC(OC(=O)c1cc(Cl)cc(Cl)c1)C2 (stereo not given) | inactive
c1ccc(C(OCCN2CCNCC2)c2ccccc2)cc1 | inactive
Cc1ccc(-c2nc(N(C)C3CCN(C)CC3)c3ccccc3n2)cc1 | inactive
CC(NC1CCCCC1)C(O)C12CC3CC(CC(C3)C1)C2 (stereo not given) | inactive
COc1ccc(CCC(C)NCCc2ccccc2)cc1 (stereo not given) | inactive
OC(Cc1ccccc1)(c1ccccc1)C1CN2CCC1CC2 (stereo not given) | inactive
COc1ccc(CCNC(C)CCc2ccc(OC)cc2)cc1 (stereo not given) | active
CNCC(O)c1cccc(OC(=O)c2ccccc2C)c1 (stereo not given) | inactive
COc1ccc(CCNCc2ccc(SC)cc2)cc1 | inactive

Source: PubChem BioAssay AID837 (The Scripps Research Institute Molecular Screening Center, 2007)
